The source of these data is PubChem BioAssay (EPA / NIEHS).

Activity calls are given as the source filed them. How the source made its calls: active means hit-call score of the fitted dose curve at least 0.9, where 1 is the maximum; inactive means score below 0.9.

This experiment is described as follows: ATG_AP_2_CIS: Attagene CIS-FACTORIAL HepG2 Assay for human Activator Protein 2 (AP-2) (AID 2282932). As to conditions: HepG2 AP-2 cis-reporter, Attagene transcription factor profiling; actives raise or lower the signal. The procedure:
ATG_CIS is a cell-based, multiplexed-readout assay that uses HepG2, a human liver cell line, with measurements taken at 24 hours after chemical dosing in a 24-well plate.ATG_AP_2_CIS is one of 52 assay component(s) measured or calculated from the ATG_CIS assay. It is designed to make measurements of mRNA induction, a form of inducible reporter, as detected with fluorescence intensity signals by Reverse transcription polymerase chain reaction (RT-PCR) and Capillary electrophoresis technology.Data from the assay component ATG_AP_2_CIS was analyzed into 1 assay endpoint. This assay endpoint, ATG_AP_2_CIS, was analyzed with bidirectional fitting relative to DMSO as the negative control and baseline of activity. Using a type of inducible reporter, measures of mRNA for gain or loss-of-signal activity can be used to understand the reporter gene at the transcription factor-level as they relate to the gene TFAP2A and TFAP2B and TFAP2D. Furthermore, this assay endpoint can be referred to as a primary readout, because this assay has produced multiple assay endpoints where this one serves a reporter gene function. To generalize the intended target to other relatable targets, this assay endpoint is annotated to the dna binding intended target family, where the subfamily is basic helix-turn-helix leucine zipper.
Human liver HepG2 cells are transiently transfected with multiple reporter transcription units (MRTUs) in 6-well plates using FuGene 6 reagent (Roche; 3 ml FuGene/1 mg DNA). The MRTU constructs are regulated by a cis-regulating element (promoter). […] A major difference between the CIS and TRANS system is that in CIS activities of endogenous TFs are measured, whereas the TRANS assay evaluates changes in activities of exogenous, chimeric NR-Gal4 proteins. […] At the end of 24 hour incubation, total RNA was isolated using TriZol reagent (Invitrogen). The isolated RNA is then reverse-transcribed using oligo(dT) primer and Mo-MLV reverse transcriptase (Invitrogen) with DNAse I (Ambion) treatment for 30 min. The one-tenth of the produced cDNA was amplified by PCR using Taq DNA polymerase (Invitrogen) and two reporter sequence-specific primers. The PCR products were fluorescently labeled by primer extension with 6-arboxyfluorescein (6-FAM) 5'-labeled reporter sequence-specific primer (2 min at 95 C, 20 s at 68 C and 10 min at 72 C) and these products were digested with 5U of HpaI (New England Biolabs) for 2h at 37 C. The fragments were purified using Qiaquick PCR columns (Qiagen), analyzed on an ABI 3130xL genetic analyzer (Applied Biosystems) with peak positions identified by using a set of X-rhodamine (ROX)-labeled MapMarker1000 molecular weight standards (BioVentures). The raw capillary electrophoresis data was processed using Attagraph software (Attagene).
As for `Cc1cccc(C)c1O`, the call was inactive. Same read-out and setting: then `Nc1ccccc1N`, with “inactive”; and `CN1CCCC1=O`, with “inactive”. The same measure, in the same setting: the entry for `CCNc1cccc(C)c1` is “inactive”. As to `Cc1ccc2ncccc2c1`, the result was inactive. Still for that read-out and setting: the entry for `COCCOC[C@H](CC1(C(=O)NC2CCC(C(=O)O)CC2)CCCC1)C(=O)Oc1ccc2c(c1)CCC2` (stereo not given in full) is “inactive”. Still for that read-out and setting: then `CCCCCCCCCCCCCO`, with “inactive”; and `COc1ccc(C)cc1N`, with “inactive”. The same measure, in the same setting: the entry for `COc1ccc2c(c1)c(CC(=O)O)c(C)n2C(=O)c1ccc(Cl)cc1` is “inactive”. Regarding `O=C(OCCCCCOC(=O)c1ccccc1)c1ccccc1`, the call was inactive.

Take `COCCOCCOC`: the result was inactive. The same measure, in the same setting: the entry for `CC(=O)OC/C=C(\C)CCC=C(C)C` is “inactive”. The same measure, in the same setting: then `Cc1c(C(=O)O)c(O)cc2c1C(=O)c1c(O)c([C@@H]3O[C@H](CO)[C@@H](O)[C@H](O)[C@H]3O)c(O)c(O)c1C2=O`, with “inactive”.

Take `CC(=O)OCCOCCOCCOC(C)=O`: the call was inactive. Still for that read-out and setting: then `CCCCCCCCCCCC(=O)OC`, with “inactive”; and `C1CCC(SSC2CCCCC2)CC1`, with “inactive”. The same measure, in the same setting: then `CCCCCCC(=O)OCC`, with “inactive”; and `CCCc1cc(=O)[nH]c(=S)[nH]1`, with “inactive”; and `CCCCCC(=O)O`, with “inactive”. On the same count and under the same terms, then `C=CCOC(=O)c1ccccc1C(=O)OCC=C`, with “inactive”; and `FC(F)(F)C(F)(F)C(F)(F)C(F)(F)C(F)(F)C(F)(F)CCI`, with “inactive”. In the case of `C=CCc1ccc(O)c(OC)c1`, the call was inactive.

For `CN[C@H]1CC[C@@H](c2ccc(Cl)c(Cl)c2)c2ccc(S(N)(=O)=O)cc21`, the outcome was inactive.

Take `Cc1nc(C)nc(N2C[C@@H](C)N(c3ccnc([C@@H](C)O)n3)[C@@H](C)C2)n1`: the compound was classed as inactive.

As for `CCCCOC(=O)CCCCCCCCC(=O)OCCCC`, the compound was called inactive.

As usually defined, the AC50 is the concentration at which the activity in the assay is half-maximal. As for `COc1cc(-c2nc(NC(=O)c3cc4cc(C)cc(C)c4n3CC(=O)O)sc2CCC2CCCCC2)c(OC)cc1Cl`, the AC50 is 10.4 µM (active). For the compound `O=c1c(O)c(-c2ccc(O)c(O)c2)oc2cc(O)cc(O)c12`, the result was inactive. Still for that read-out and setting: the entry for `CCOC(=O)C(C)(C)Oc1ccc(Cl)cc1` is “inactive”; for `CCCCCCCCCCCCCCCC` it is “inactive”. The same measure, in the same setting: the entry for `O=C(O)Cc1ccccc1Nc1c(Cl)cccc1Cl` is “inactive”.

As to `c1cc(-c2ccncc2)ccn1`, the outcome was inactive.

Take `CC(C)c1ccc(C(=O)N=C(N)N)cc1S(C)(=O)=O`: the compound was classed as inactive. On to `NCC1(Cc2noc(=O)[nH]2)CCCCC1`, for which the call was inactive. Same read-out and setting: then `COc1cc(S(=O)(=O)O)c(C)cc1N=Nc1c(O)ccc2cc(S(=O)(=O)O)ccc12`, with “inactive”.

Consider `COc1cc(/C=C/C(=O)CC(=O)/C=C/c2ccc(O)c(OC)c2)ccc1O`, for which the AC50 was 55.5 µM (active).

With `CCCCCCCCCCO`, the result was inactive. For the compound `CC1(C)CC(N=C=O)CC(C)(CN=C=O)C1` (stereo not given), the call was inactive. For `O=C(N[C@@H](Cc1ccccc1)[C@@H](O)C(=O)N1C[C@@H](O)[C@@H](O)C1)c1cc2cc(Cl)ccc2[nH]1`, the AC50 was 155 µM (active). Turning to `Nc1ccc(S(=O)(=O)c2ccc(N)cc2)cc1`, the outcome was inactive. Take `C[Si]1(C)O[Si](C)(C)O[Si](C)(C)O[Si](C)(C)O1`: the result was inactive.
